# This is a sample that favours compounds with a hit; in the whole collection about 4.2% have one here.
# Sfp PPTase inh – blocks B. subtilis Sfp PPTase activity. Q9F4F7. Biochemical Sfp PPTase activity, qHTS. Potency, µM, without a hit: largest response in the series, negative = inhibition, most hits filed as inhibitors. 310,000 tested, 3.5% active;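 note: the enzyme is Sfp with the accession as filed and its product quenches rhodamine fluorescence; potency is the fitted concentration of half-maximal effect; 0% = enzyme reaction without inhibitor and -100% = no enzyme wells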
#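 Buffer: 50 mM Hepes-Na pH 7.6, 10 mM MgCl2, 0.01% Nonidet P-40, 0.01% BSA. Enzyme 15 nM, pre-exposed to compound 15 min; substrates then added and fluorescence change tracked over 30 min.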
# ClpP mod – qHTS Assay for Activators of ClpP. purified B. subtilis ClpP, FRET peptide cleavage, 20 min. 340,000 tested, 1.9% active. ATP-dependent Clp protease proteolytic subunit (Bacillus subtilis (strain 168)), P80244. AID 651965, 2013. Potency, µM (doses to about 57.5 µM), without a hit: at the top dose activity change, negative = active; active = well fitted falling curve with a large enough effect; inconclusive = small, poorly fitted or top-dose-only effect; inactive = no such curve, though single readings can be large or run the other way; note: potency is the fitted concentration of half-maximal effect; the source files actives as falling curves though it sought activators and does not explain the sign; nearly all actives have a fitted effect of over 65% in size
# Target sequence (P80244 whole entry, looked up): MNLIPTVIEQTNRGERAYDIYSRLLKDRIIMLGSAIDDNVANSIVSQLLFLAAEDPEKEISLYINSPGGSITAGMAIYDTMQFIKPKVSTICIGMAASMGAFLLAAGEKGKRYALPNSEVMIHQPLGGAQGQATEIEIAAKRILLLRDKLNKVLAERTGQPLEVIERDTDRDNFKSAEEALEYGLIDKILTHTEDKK
#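 ClpP 10 microg/mL final, pH 8 Tris/KCl buffer with BSA, glycerol, Tween-20; compound pinned in; FRET-FV substrate; RT 20 min; Ex320/Em430; ΔFRET vs ADEP 5.8 microM, DMSO, no enzyme.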
# uPA generation – blocks generation of uPA at the cell surface | 330,000 tested, 0.31% active | AID 540303 | cell surface uPA generation assay, qHTS | Potency, µM (highest dose often 38.3 µM), without a hit: at the highest dose activity change, negative = inhibition, most hits filed as inhibitors; active = well fitted inhibition curve with a large enough effect; inconclusive = small, poorly fitted or top-dose-only effect; inactive = no such curve, though single readings can be large or run the other way; tested in mouse RAW 264.7 cells; note: potency is the fitted concentration of half-maximal effect; % is set by controls: 0 for no effect and ±100 for the full control effect; nearly all actives have a fitted effect of over 55% in size
# TCR act – activates T cell receptor signaling. primary human leukocytes, anti-CD3, IL-2 HTRF, 48 h. Potency, µM (highest dose often 9.22 µM), for the others: top-dose activation of IL-2 secretion, usual class: activators. 330,000 tested, under 10 active. AID 504894; note: % of control where 0% means no effect
#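 48 hr co-incubation of compounds, a-CD3 beads and primary human leukocytes; IL-2 quantified homogeneously by HTRF with anti-IL-2 K and d2 conjugates.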
# Active calls of the source: *; ? = inconclusive; . = no result given; [ ] = another dose, or the depositor's remark. Unless noted, calls come from the whole dose curve; as a rule, active = well fitted curve in the direction sought with a large enough effect; inconclusive = small, poorly fitted or top-dose-only effect, or another doubt; inactive = no such curve, though single readings can be large; an effect the other way counts as inactive or inconclusive.
SMILES,Sfp PPTase inh,ClpP mod,uPA generation,TCR act
[O-]c1c[n+](-c2ccc(-[n+]3cc([O-])on3)cc2)no1,56µM*,.,3%,3%
c1ccc(N2CC3COc4ccccc4C3=N2)cc1 (configuration not stated),.,25µM*,1%,-1%
O=C(NCCc1ccc(Cl)cc1)c1cnc2sc(N3CCOCC3)nn2c1=O,.,-14%,.,.
CCOC(=O)c1[nH]c2cc3c(cc2c1NC(=O)CN1CCC(C)CC1)OCO3,1%,11µM*,-5%,-3%
c1ccc(-c2noc(-c3cccnc3)n2)cc1,8%,-2%,-7%,-1%
O=C(Cn1c2ccccc2c(=O)c2ccccc21)N/N=C/c1ccc(N2CCCC2)c([N+](=O)[O-])c1,-11%,-17%,-1%,1%[46.1 µM]
COc1ccc(-c2nsc3c(N4CCCCC4)ncnc23)cc1,-11%,?,-5%,-2%
Cc1cc(C)n2c(=S)[nH]nc2n1,2.8µM*,-1%,6%,4%
CN(C)CCCC1(O)c2ccccc2CCc2ccccc21,16%,.,-3%,1%
Cc1ccc(-c2nc3ccccc3c(=O)n2NC(=O)c2cccs2)cc1,-11%,3%,2%,-16%[46.1 µM]
CCOC(=O)c1c(-c2ccccc2)csc1NC(=O)CCN1C(=O)c2ccccc2C1=O,17%,1%,-2%,1%[46.1 µM]
CCCCCC(C(=O)O)C(C)CC(=O)NC1CCCCC1 (configuration not stated),20%,13µM*,-3%,-1%
Cc1[nH]c2ccccc2c1-c1nc2ccccc2[nH]1,-7%,16µM*,-6%,4%
N[C@@H](C(=O)O)c1ccc(C(=O)O)c(C(=O)O)c1,4%,.,.,.
CCOc1ccc(-c2cn3c(n2)sc2cc(C(=O)NC(C)C45CC6CC(CC(C6)C4)C5)ccc23)cc1 (configuration not stated),.,-8%,.,.
Cc1ccsc1/C=C1/SC(N2CC(C)OC(C)C2)=NC1=O (configuration not stated),56µM*,-11%,-11%,2%[46.1 µM]
Cc1ccsc1/C=C/c1ccc2ccccc2n1,-21%,-1%,-5%,0%
Cc1cc(C)n2nc(SCC(=O)NC3CCCCC3)nc2n1,40µM*,-1%,-11%,-19%
O=C(c1ccc2nc(-c3ccco3)c(-c3ccco3)nc2c1)N1CCN(c2ncccn2)CC1,14µM*,-3%,1%,3%
COc1ccc(NC(=O)Cn2nnnc2-c2ccccc2F)c(C)c1,.,0%,.,.
Cc1cc(C)nc(N(C#N)CN2C(=O)c3ccccc3C2=O)n1,89µM*,-1%,.,-3%
Cc1cc(C)c2cc(C(c3nnnn3C3CCCC3)N3CCOCC3)c(=O)[nH]c2c1 (configuration not stated),56µM*,-9%,5%,1%
Cc1ccc(N(Cc2cc3cc(C)ccc3[nH]c2=O)S(=O)(=O)c2ccccc2)cc1,8%,28µM*,-2%,-3%[46.1 µM]
CC(/C=N/n1c(-c2ccccc2)n[nH]c1=S)=C\c1ccco1,?,0%,7%,3%
O=c1nc(Nc2ccc([N+](=O)[O-])cc2)[nH]c(=O)[nH]1,19%,.,2%,-3%
SMILES,Sfp PPTase inh,ClpP mod,uPA generation,TCR act
Cc1cccc(CSc2nnc(-c3ccco3)o2)c1,28µM*,1%,14%,0%
COc1ccc2nc(SCc3cccc(C)c3)nc(C)c2c1,?,25µM*,3%,2%[46.1 µM]
CCCNC(=S)N1CCN(C)CC1,-23%,7.1µM*,2%,-3%[46.1 µM]
CC1(C)Cc2c(cnn2-c2ccccc2)-c2c1c1ccccc1n2CC(O)CBr (configuration not stated),10%,14µM*,6%,-6%
CCc1cccc(C)c1NC(=O)c1cccc(C(=O)Nc2c(C)cccc2CC)c1,.,3%,.,.
O=C(OCC(=O)N1CCN(C(=O)COC(=O)c2ccccc2NCCO)CC1)c1ccccc1NCCO,.,4%,12%,6%
COc1ccc(C2c3c(n(C)c4ccccc34)C(=O)N2CC(=O)Nc2ccc(Cl)cc2)cc1 (configuration not stated),.,18µM*,.,.
COc1ccc(-c2cc(-c3ccccc3)c(C#N)c(SCC(O)CS(=O)(=O)Cc3ccc(Cl)cc3)n2)cc1 (configuration not stated),.,4%,.,.
CCOC(=O)c1c(NC(=O)COC(=O)Cn2c(C)nc3ccccc32)sc2c1CCCC2,32µM*,-4%,0%,-5%[46.1 µM]
CC(=O)NCCn1ccc2ccccc21,8%,28µM*,-4%,-27%
CCCCc1c(C)nc2c(OC)cccc2c1SCCC(=O)O,-27%,32µM*,-6%,-5%[46.1 µM]
Cc1ccc(C(=O)/C=C/C(=O)c2ccc(C)cc2)cc1,3.2µM*,.,-1%,-4%
CCN1CCN(c2oc(-c3ccc(COc4ccc(C)cc4)o3)nc2C#N)CC1,.,32µM*,.,.

# Screening results from PubChem BioAssay.
